Source: PubChem
Shown are actives, neighbours in structure and some others; about 21% of the full set was active somewhere.
Pf growth 96h = inhibits malaria parasite growth, 96 h; Potency, µM (doses to about 28.7 µM), inactives show top-dose activity change, negative = inhibition, hits mostly inhibitors; 320,000 tested, 6.9% active; AID 504834; P. falciparum luciferase reporter growth, 96 h; further: potency means the concentration at half of the fitted maximal effect; on the % scale 0 is the no-effect control and ±100 the full control effect
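P. falciparum expressing integrated firefly luciferase, in erythrocytes at 2% hematocrit, 0.05% parasitemia, incubated with compounds 96 h at 37 C, 5% CO2. Growth inhibition read as loss of luminescence; two-generation exposure targets delayed-death apicoplast inhibitors.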
AMA1-RON2 inh = AMA1-RON2 (P. falciparum) interaction inhibition. AlphaScreen AMA1-biotinylated RON2 peptide binding. Potency, µM (titrated, usually from 58.2 µM), for the others: top-dose activity change, negative = inhibition, usual class: inhibitors. 360,000 tested, 0.2% active. AID 720542;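 further: potency means the concentration at half of the fitted maximal effect; 0% = vehicle wells and -100% = peptide control; nearly all actives have a fitted effect of over 45% in size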
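AMA1 (3D7) with his tag at 25 nM final met compounds first, then biotinylated RON2 peptide at 25 nM; detection used donor plus acceptor beads, 10 µg/mL apiece, read by AlphaScreen after 30 min at room temperature.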
CHX counter = counter-screen for Shiga toxin inhibitors: cycloheximide protein synthesis inhibition | cell reporter, cycloheximide protein synthesis inhibition counterscreen | max response, % | 300,000 tested, 12% active; in the data active means max response mostly above about 13%, no sharp cut-off; inactive means mostly below about 14%; further: read at 38.3 µM for the half of the compounds with a filed dose; 0% is about no effect
HCV inhibitor = inhibitors of hepatitis C virus infection | Huh7.5.1 HCVcc-Cre infection, luciferase reporter, 44 h | 340,000 tested, 3.4% active | AID 651820 | Potency, µM (highest dose often 41.8 µM), for the others: at the top dose activity change, negative = inhibition, hits mostly inhibitors; further: potency means the concentration at half of the fitted maximal effect; on the % scale 0 is the no-effect control and ±100 the full control effect
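Reporter virus HCVcc-Cre (~0.5 moi) infects cells exposed to compound; seeding density 1,000 cells/well with 4 h settling beforehand. Luminescence, 15 sec read, taken 44 h post-infection following a 15 min RT substrate incubation.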
Pf growth 48h = P. falciparum growth inhibition at 48 hours (one generation). P. falciparum luciferase growth in erythrocytes, 48 h. Potency, µM (highest dose often 28.7 µM), for inactives: at the top dose activity change, negative = inhibition, most hits filed as inhibitors. 310,000 tested, 5.9% active; further: potency means the concentration at half of the fitted maximal effect; on the % scale 0 is the no-effect control and ±100 the full control effect
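Firefly luciferase activity from engineered P. falciparum reports growth; inhibitors lower the luminescent signal. Cultures contained 2% hematocrit erythrocytes at 0.1% final parasitemia.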
Shiga inhibitor = Shiga toxin inhibition; inhibition, % at 38.7 µM; Vero cells, Shiga toxin protein synthesis inhibition reporter; 290,000 tested, 9.2% active; in the data active means inhibition mostly above about 28%, no sharp cut-off; inactive means mostly below about 43%; further: 0% is about no effect
Numbers without * were called inactive; i = inactive; ? = inconclusive; · = not tested or not shown; [ ] = dose if it differs, or a comment. Unless noted, the call rests on the fitted dose curve; in most records, active means well fitted curve in the direction sought with a large enough effect; inconclusive means small, poorly fitted or top-dose-only effect, or another doubt; inactive means no such curve, though single readings can be large; an effect the other way counts as inactive or inconclusive.

SMILES	Pf growth 96h	AMA1-RON2 inh	CHX counter	HCV inhibitor	Pf growth 48h	Shiga inhibitor
COc1cccc2cc(C(=O)N3CCc4ccccc4C3)c(=O)oc12	23%	0%	24*	10%	·	39
CCN(CC)S(=O)(=O)c1ccc(/C=C/C(=O)N(c2ccccn2)C2CCCCC2)cc1	4.7µM*	-14%	0	-19%	-5%	3
O=C(NNc1nc2ccccc2s1)C1CC1	34%	60%	15	22%	38%	28
O=C(CCCOc1ccccc1)NCCc1ccccc1	?	29%	14*	7%	117%	29
CC1Oc2ccccc2N(CC(=O)NCc2ccccc2)C1=O (configuration not stated)	?	0%	31*	21%	185%	105*
CC(=O)c1sc(NCCOc2ccc(C)cc2)nc1C	1%	-5%	28*	?	38%	60*
O=C1OC(CC(=O)N(Cc2nnc(-c3ccccc3Cl)o2)C2CC2)c2ccccc21 (configuration not stated)	-22%	9%	·	-9%	?	·
C/C(=N/Nc1nc(-c2ccccc2F)nc2ccccc12)c1ccccc1O	?	61%	-1	?	?	-3
CCOc1ccc2nc(N3C(=O)/C(=C/c4ccc(Cl)cc4)NC3=S)sc2c1	?	15%	13*	?	11%	2
Cc1c(C(=O)NCC2CCCO2)oc2ccc(S(=O)(=O)N3CCCC3)cc12 (configuration not stated)	·	21%	-3	0%	?	-3
CCOC(=O)/C(C#N)=C/C1=C(N2CCOCC2)CC(C)(C)OC1	24%	5%	1	-23%	19%	-6
COc1ccc(NC2=NC(C)(C)CS2)cc1	0%	0%	28*	3%	70%	70*
CCOC(=O)c1c(-c2ccccc2)csc1NC(=O)CCN1C(=O)c2ccccc2C1=O	2.6µM*	-5%	-1	?	12%	30
COCCN1C[C@@H](CO)O[C@@H](n2cnc3c(N4CCCC4)ncnc32)C1	·	-7%	·	·	·	·
COc1cccc(/C=C2\CCc3ccccc3C2=O)c1	i	4%	44*	-3%	80%	60*
CC(C)Nc1ccc(Cl)cc1[N+](=O)[O-]	0%	·	11	·	8%	-3
c1ccc2c(SCc3cn4ccccc4n3)nncc2c1	-8%	-4%	38*	8%	35%	76
CC(C)=CC(=O)OCc1csc(CC(=O)Nc2ccccc2C)n1	-27%	20%	0	-6%	-14%	-25
COc1cc(/C=N/NC(=O)c2ccncc2)ccc1O	?	11%	2	-3%	17%	10
C=CCOc1ccc(C2c3c(oc4ccccc4c3=O)C(=O)N2CCCN2CCOCC2)cc1 (configuration not stated)	?	6%	-2	-6%	?	26
CC(C)c1ccc(C(C)NC(=S)NC2CCCCC2)cc1 (configuration not stated)	4%	58%	-2	11µM*	12µM*	-5
CCc1n(CC(O)COC2CCCCC2)c2ccccc2[n+]1C (configuration not stated)	?	2%	6	11%	2.6µM*	-3
CCCCN1C(=O)C2(NNc3ccccc3O2)c2ccccc21 (configuration not stated)	·	-3%	47*	?	10µM*	62*
COc1cccc(NC(=O)c2cc(Cl)nnc2Cl)c1	?	14%	-3	?	3.7µM*	-7
O=C(c1ccc2c(c1)OCO2)C1CCCN(C(=O)Nc2ccc(F)cc2F)C1 (configuration not stated)	?	0%	18*	9%	20%	18
SMILES	Pf growth 96h	AMA1-RON2 inh	CHX counter	HCV inhibitor	Pf growth 48h	Shiga inhibitor
CCSc1nnc(NC(=O)[C@H](C)NC(=O)c2ccccc2Cl)s1	6%	-13%	-1	7%	1%	-6
COc1ccc(S(=O)(=O)N2Cc3ccccc3CC2C(=O)Nc2nccs2)cc1 (configuration not stated)	188%	28%	29*	-12%	168%	75*
CCN(CC)c1ccc(/C=N/NC(=O)Cc2nnc(NC(=O)Nc3ccccc3)s2)cc1	78%	-13%	2	-8%	1%	-9
CC(=O)N1CCCC(C)(C(=O)Nc2cccc(OC(C)C)c2)C1 (configuration not stated)	·	-1%	·	·	·	·
O=C(/C=C/c1ccc(OCc2cccc(Cl)c2)cc1)N1CCOCC1	?	-9%	24*	-22%	?	45
Cc1ccc(CNC(=O)C2(C)CCN2C(=O)Cc2ccc(-c3ccccc3)cc2)cc1 (configuration not stated)	·	-15%	·	·	·	·
O=C(Nc1ccc2c(c1)OCO2)C1CCN(C(=O)CSc2ncnc3ccccc23)CC1	-21%	2%	34*	-14%	?	44*
O=C(CCCCCN1C(=O)[C@@H]2Cc3ccccc3CN2C1=O)Nc1ccccc1Cl	?	56%	30*	0%	?	30
CN(c1ccccc1)c1nc(N)c([N+](=O)[O-])c(N2CCCCC2)n1	18%	-11%	32*	?	5%	61*
Cc1cn([C@H]2C[C@H](O)[C@@H](CCC(=O)NCC(c3ccccc3)c3ccccc3)O2)c(=O)[nH]c1=O	·	-8%	·	·	·	·
O=[N+]([O-])c1cccc(/C=N\N2CCN(Cc3ccccc3Cl)CC2)c1	18%	?	16*	-22%	-3%	20
CCCOC(=O)C1=C(C)NC2=C(C(=O)C(C(=O)OC)C(C)C2)C1c1ccc(N(CC)CC)cc1 (configuration not stated)	?	?	-2	10µM*	?	-2
COC(=O)c1ccccc1NC(=O)CSc1nncn1-c1cccnc1	?	3%	-2	4%	20%	-6
CC(Oc1ccc(F)cc1)C(=O)Nc1sc2c(c1C(=O)NCc1cccnc1)CCCC2 (configuration not stated)	6.6µM*	-13%	1	2.5µM*	8.3µM*	-14
O=C(Nc1cccc(C(=O)N2CCN(c3ccccc3)CC2)c1)c1ccco1	-11%	-8%	7	1%	-3%	7
CCOC(=O)c1c(-c2cccs2)csc1NC(C)=O	?	-11%	-2	?	-14%	-5
